According to ChEMBL document CHEMBL3988442, “University of Dundee, Small-Polar-MMV Screening Library” (2021):
The campaign covered roughly 48,000 compounds. About 13,000 (27%) showed an effect of 50% or more. This is one part of the list.

What follows are compounds tested on Wolbachia pipientis (assay: Anti-Wolbachia Cell-Based Screen). Settings: 5 µM.
Type: functional
Parameters: scale not given: in the data most compounds retested in dose-response had high values

Compound | Percent Effect [%]
O=C(NCCc1cccnc1)c1nc2c(s1)CCCN2C(=O)C1CC1.O=C(O)C(F)(F)F | 99.18
O=C(O)C(F)(F)F.O=C(c1ccco1)N1CCc2c(COCC3CC3)cncc2C1 | -15.15
COC1CCN(C(=O)CC2CCCC2)CC(=O)N(C)c2ccccc21 (configuration not stated) | 104.1
O=C(NCCCn1ccnc1)c1csc2c1CCCC2 | 4.867
Cc1ccc(F)cc1S(=O)(=O)NCc1cccc(CS(C)(=O)=O)c1 | -14.38
Cc1noc(C)c1CN1CCOCC12CCN(c1cnccn1)CC2.O=C(O)C(F)(F)F | 82.98
CC(C)c1nc2n(n1)CC(NCc1nnnn1C1CC1)CC2 (configuration not stated) | 8.252
O=C(CN1CCCC1c1nc(-c2ccccc2)no1)N1CCOCC1 (configuration not stated) | 6.777
Fc1ccccc1Cc1noc(CN2CCC(N3CCSCC3)CC2)n1 | 5.463
Cc1ccc2c(ccn2CCC(=O)N2CCC(C(N)=O)CC2)c1 | 23.62
Cc1ccccc1-n1ccnc1S(=O)(=O)Cc1nsc(N(C)C)n1 | 22.74
Cc1nc(CC(=O)N2c3ccccc3OCC2C)cs1 (configuration not stated) | -16.16
COCCN(CC1CCCN(C2Cc3ccccc3C2)C1)C(=O)CSC (configuration not stated) | -15.09
CCN(Cc1ccncc1)C(=O)c1cn(CCCc2ccccc2)nn1 | -1.571
Cc1cnn(CC2CCCN2C(=O)c2ccc3[nH]c(=O)[nH]c3c2)c1 (configuration not stated) | 143.3
OCCCNc1cccc(COC2CCCCC2)c1 | 117.5
CCCn1ccnc1CN1CCCC1c1ccccn1 (configuration not stated) | 6.189
CC1(C)[C@H]2CC=C(CN3CCCn4nc(CCC(=O)O)cc4C3)[C@@H]1C2 | 1.513
CC(NC(=O)NCc1ccoc1)c1ccc2c(c1)CC(=O)N2 (configuration not stated) | 110.9
CN1CCN(c2ncccc2CNc2ncccc2C#N)CC1 | 1.331
CCN1Cc2cc3c(cc2NCCC1=O)OCO3 | 124.2
CC(C)(C)NC(=O)C1CSCN1S(=O)(=O)c1ccccc1S(C)(=O)=O (configuration not stated) | 4.107
Cc1ccsc1C(=O)N1CC(C(=O)N2CCOCC2)C2(CCOCC2)C1 (configuration not stated) | -2.409
Cc1cccc(NC(=O)N2CCN(Cc3nnc(C(C)C)o3)CC2)c1 | -19.75
CCc1nccn1CCC(=O)N1C[C@H]2CC[C@@H]1CN(C(=O)N(C)C)C2 | -6.839
CCc1ccc(CN2CCc3ncnc(-c4cccnc4)c3CC2)o1.O=C(O)C(F)(F)F.O=C(O)C(F)(F)F | 106.1

Compound | Percent Effect [%]
Cn1ncc2c(NCCC34CCCN3CCC4)nc(C3CCCC3)nc21 | 4.055
COCCN(C)C(=O)c1nc2c(s1)CCCN2S(C)(=O)=O | -10.12
COCC1c2nnn(CC3CC3)c2CCN1C(=O)CS(C)(=O)=O (configuration not stated) | -0.612
O=C(NCCCN1CCCC1=O)c1ccc(-n2ccc3ccccc32)s1 | 114.9
CCC(CC)N(Cc1cc(=O)n(C)c(=O)n1C)C1CC1 | -2.422
Cc1cccc(N2CC[C@H]3CO[C@H](CN(C)Cc4ccco4)[C@H]3C2)n1 | 108.5
CC(CCn1cccn1)NCc1n[nH]c2c1CCCCC2 (configuration not stated) | -18.85
O=c1cc(N2CCOCC2)cnn1CCc1ccc(F)cc1 | -9.338
Cc1cccc(S(=O)(=O)NCC2CCN(c3cnccn3)CC2)c1 | 113.6
CCC(CNC(=O)Cn1ccnc1)Oc1cccc(F)c1 (configuration not stated) | 0.7752
COc1ccc2c(c1)CCCN2C(=O)NC1CCCCNC1=O (configuration not stated) | -4.83
CC(SCc1cc(Br)cc2cccnc12)C(N)=O (configuration not stated) | -22.01
CN(C)Cc1ccnc(C2CCCN2Cc2ccncc2)n1 (configuration not stated) | -6.271
Cn1cc(N2CCN(c3ccc(C#N)cc3Br)CC2=O)cn1 | -23.45
N#Cc1ccc(N2CCC3(CCC(=O)N3Cc3cccnc3)CC2)nc1.O=C(O)C(F)(F)F.O=C(O)C(F)(F)F | 109.7
CCC(=O)NCc1cc(C2CC2)n(C2CCCC2)n1 | -1.631
CCc1ccc(C2COCCN2C(=O)Nc2cccc(C(C)=O)c2)o1 (configuration not stated) | -4.107
CC(C)N(C)Cc1ncn2c1CN(S(=O)(=O)c1cccs1)CCC2.O=C(O)C(F)(F)F | 2.779
CN(C)CCOCC1CN(Cc2ccccn2)Cc2nnn(C)c21.O=C(O)C(F)(F)F.O=C(O)C(F)(F)F.O=C(O)C(F)(F)F (configuration not stated) | 99.25
NC[C@H]1CC[C@H](C(NC(=O)C2CC2)c2ccccn2)CC1 (some centres not stated) | 117.5
CC(C)C(=O)N1CCC(Cc2nccnc2Nc2ccccn2)CC1 | 100.8
O=C(CCC(=O)N1CCC(c2noc3cc(F)ccc23)CC1)NC1CC1 | 145.4
CCN1CCC(CNC(=O)C(c2ccccc2F)N(C)C)(N(C)C)CC1 (configuration not stated) | 4.874
CC(=O)N1C[C@@H](F)[C@@H](OCc2nc3ccccc3o2)C1 | -12.47
O=C(c1ccc2c(c1)OCO2)N1C[C@@H](CN2CCCCC2)[C@@H](CO)C1 | -23.85
NC1CCc2c(ccc(=O)n2CC2CC2)C1 (configuration not stated) | -25.6
